Compound activity as filed in PubChem.
ELG1 DNA repair – blocks ELG1-dependent DNA repair in HEK293T cells | HEK293T ELG1-luciferase reporter, luminescence, 16 h; DNA damage induced by 5-fluorouridine | Potency, µM (titrated, usually from 46.1 µM), for the others: top-dose activity change, negative = inhibition, usual class: inhibitors | hit rate 2.3% among 330,000 | AID 504467; further: on the % scale 0 is the no-effect control and ±100 the full control effect; nearly all actives have a fitted effect of over 55% in size
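DMSO vehicle served as the neutral condition. Each well held 2,000 cells given 5-fluorouridine plus compound; after 16 hr at 37 °C/5% CO2, ONE-Glo was added and luciferase measured 30 min later.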
MCF10A rerep – DNA re-replication induction in MCF 10a cells; Potency, µM (series often up to 46.1 µM), for inactives: at the highest dose activity, positive = re-replication, usual class: activators; MCF 10A DNA re-replication, Hoechst nuclear intensity, 48 h; hit rate 2.9% among 350,000; further: % of control where 0% means no effect; nearly all actives have a fitted effect of over 50% in size
ELG1 genotox – genotoxicity induction in ELG1-luciferase HEK293T cells; HEK293T ELG1-luciferase reporter, luminescence, 16 h; Potency, µM (titrated, usually from 46 µM), for the others: at the top dose activity change, positive = activation, hits mostly activators; hit rate 1.3% among 330,000; AID 504466; further: % of control where 0% means no effect; nearly all actives have a fitted effect of over 60% in size
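Genotoxic stress is detected as increased luminescence from luciferase-tagged ELG1 in HEK293T cells, measured with ONE-Glo after a 16 hr treatment at 37 °C.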
p53 reactivator – re-activators of mutant p53 | H1299 p53-A138V BP100-luciferase reporter, luminescence, 24 h | Potency, µM (highest dose often 92.2 µM), without a hit: top-dose activity change, positive = activation, usual class: activators | hit rate 0.063% among 320,000 | AID 504706; further: % of control where 0% means no effect; nearly all actives have a fitted effect of over 45% in size
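H1299 (p53-null), stable ts p53-A138V + BP100-Luc; 1000 cells/well, Opti-MEM/10% FBS; cpd 4 pt, 1:5; 24 h, 37 deg C, 5% CO2; detection reagent 10 min RT; luminescence.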
SW480 rereplic – induces DNA re-replication in SW480 colon adenocarcinoma cells; SW480 DNA re-replication, Hoechst DNA content imaging, 48 h; Potency, µM (highest dose often 46.1 µM), for the others: top-dose re-replication activation, most hits filed as activators; hit rate 1.8% among 340,000; further: % of control where 0% means no effect; nearly all actives have a fitted effect of over 55% in size
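First, 250 cells per well were seeded. Next, compound or vehicle (23 nL) was pinned in, plates sat 48 hr at 37 C. Finally Hoechst was added for 40 min before fluorescence scanning.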
A-T KAP1 phos – potential ataxia-telangiectasia treatments restoring KAP-1 phosphorylation; hit rate 0.19% among 320,000; Potency, µM (series often up to 57.5 µM), without a hit: at the top dose activation, actives largely listed as activators; F2112 A-T fibroblasts, KAP-1 phosphorylation AlphaLISA; neocarzinostatin DNA damage 30 min before lysis; further: % of control where 0% means no effect; nearly all actives have a fitted effect of over 45% in size
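hTERT-immortalized A-T patient fibroblasts (F2112), 500 cells/well in OPTI-MEM, 1% FBS, got compounds for 60 min, then NCS for 30 min at 37C. Lysates were then assayed for phospho-KAP-1 by AlphaLISA (anti-pKAP1 donor, anti-KAP1 acceptor beads), 6 hr at 25C.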
* marks the source's active call; other numbers are inactive results; ? = inconclusive; · = no result shown; [ ] = dose if it differs, or a comment. Sampled rows, rich in hits. Any-hit rate of the full collection: about 7.1%. The call rests on the fitted dose curve; in most records, active means well fitted curve in the direction sought with a large enough effect; inconclusive means small, poorly fitted or top-dose-only effect, or another doubt; inactive means no such curve, though single readings can be large; an effect the other way counts as inactive or inconclusive. Potency means the concentration at half of the fitted maximal effect.

SMILES	ELG1 DNA repair	MCF10A rerep	ELG1 genotox	p53 reactivator	SW480 rereplic	A-T KAP1 phos
COC(=O)/C=C\C(C#N)(C#N)N=Cc1ccc(OC)cc1	·	13µM*	·	·	6.5µM*	·
COc1ccc(C2SCC(=O)N2CCc2ccc(OC)c(OC)c2)cc1 (stereo not given)	18µM*	0.52µM*	-8%	-5%	10µM*	2%
Cc1ccccc1OCC(=O)Nc1c2c(nn1C(C)(C)C)CS(=O)(=O)C2	7%	2%	-1%	6%	18µM*	-6%
O=C(NNS(=O)(=O)c1ccccc1[N+](=O)[O-])c1cccc(Cl)c1	2%	1%	1%	7%	0.52µM*	0%
Cc1noc(C)c1CC(=O)Nc1ccc2c(c1)OCO2	?	18%	4%	0%	-11%	-3%
O=c1oc2c(CN3CCCCCC3)c(O)ccc2cc1-c1nc2ccccc2[nH]1	?	·	8%	28%	·	16µM*
O=S(=O)(NC1C2CC3CC(C2)CC1C3)c1ccc(F)cc1 (stereo not given)	11%	14%	1%	14%	-4%	5%
COC(=O)c1ccc(Oc2cc(C)nc(-n3nc(C)cc3C)n2)cc1	?	2.1µM*	?	0%	0.82µM*	1%
Cn1ccc(C(=O)NC(=S)Nc2ccc([N+](=O)[O-])cc2O)n1	?	2%	12µM*	?	0%	3%
CCOc1ccc(-c2nc3scc(-c4cccs4)c3c(=O)[nH]2)cc1	8%	1.5µM*	10%	-3%	21%	-1%
O=C(CCN1C(=O)C2CC=CCC2C1=O)Nc1cccc(Cl)c1 (stereo not given)	14%	-3%	7%	-20%	-2%	5%
CSc1nsc(SC)c1C(=O)NC(=O)Nc1cccnc1	5%	?	1%	1%	2%	-5%
CC(=O)c1c(C)[nH]c(C(=O)OCC(=O)Nc2ccc(Cl)cc2[N+](=O)[O-])c1C	3.7µM*	4%	3%	2%	-11%	4%
CCCCc1c(C)c2ccc(OCC(C)=O)cc2oc1=O	?	4%	5.2µM*	?	0%	3%
O=C(COc1ccc(Nc2ccccc2)cc1)Nc1ccncc1	18µM*	19%	?	-4%	?	1%
Cc1ccc2oc(-c3ccc(C)c(NC(=O)Cc4cccs4)c3)nc2c1	-6%	2%	1%	-3%	-38%	7%
O=C(CSc1nnc(Cc2ccccc2)n1Cc1ccco1)NC12CC3CC(CC(C3)C1)C2	?	?	-13%	-20%	1%	5%
COc1ccc(NC(=O)c2cc([N+](=O)[O-])ccc2N2CCCC2)cc1	-3%	14%	1%	-1%	3%	0%
Cc1c(NC(=O)c2cccc(NC(=O)COc3cccc(Br)c3)c2)c(=O)n(-c2ccccc2)n1C	23µM*	-4%	-11%	-9%	-6%	-12%
NC(=O)c1ccsc1NC(=O)COc1ccccc1	?	2%	8.9µM*	?	-7%	-7%
COc1ccc(-c2nc3ccc(C4=C(C)CC(=O)NN4)cc3[nH]2)cc1	·	?	·	·	19µM*	·
C#CCOc1ccc(C2C(C#N)=C(N)Oc3cc(O)ccc32)cc1 (stereo not given)	-15%	14%	-2%	·	-4%	24%
Cc1noc(C)c1C(=O)Nc1ccc(C#N)cc1	-3%	-13%	-2%	-7%	-18%	5%
O=C(Nc1ccc(-c2nc3ccccc3[nH]2)cc1)C1CCCO1 (stereo not given)	?	-4%	0.41µM*	21%	-1%	5%
COc1ccccc1C(=O)OC(C)CN1CCN(C)CC1 (stereo not given)	-1%	12%	-6%	0%	1%	-41%
SMILES	ELG1 DNA repair	MCF10A rerep	ELG1 genotox	p53 reactivator	SW480 rereplic	A-T KAP1 phos
CCOC(=O)c1sc2nc(-c3ccccc3)ccc2c1N	?	?	0.52µM*	·	?	25%
O=S(=O)(/C(=C/c1ccc(C(F)(F)F)cc1)c1nc2ccccc2[nH]1)c1ccccc1	16µM*	?	-12%	-34%	?	32µM*
CC(=O)c1ccc(Nc2nc(-c3ccccc3)nc3ccccc23)cc1	·	?	·	·	4%	·
O=C(Nc1ccc2c(c1)OCO2)Nc1ccccc1F	?	?	0.92µM*	?	-1%	9%
COc1ccc2cc(CCNC(=O)c3ccc(S(=O)(=O)N4CCOCC4)cc3)c(=O)[nH]c2c1	?	6%	-15%	-19%	6%	-6%
Clc1ccc(Oc2ncnc3oc(-c4ccccc4)cc23)cc1	7%	5.8µM*	11%	-1%	0%	-9%
O=C(/C=C/c1c(F)cccc1Cl)NCCCN1CCOCC1	24%	-30%	15%	-3%	-20%	3%
COC(=O)[C@@]1(Cc2ccc(OC)cc2)[C@@H]2C(=CC(=O)[C@H]2CC(=O)C(=O)N(C)C)CN1C(=O)c1ccccc1	9.2µM*	?	-13%	-17%	?	1%
O=[N+]([O-])c1ccc(NS(=O)(=O)c2cccc3cccnc23)cc1	-4%	4%	1%	0%	8%	-8%
CCn1c(SCC(=O)Nc2ccccc2C)nc2nc3c(cc2c1=O)COC(C)(C)C3	13µM*	-3%	-9%	-3%	-16%	1%
CC1(C)C(=O)Nc2ccccc2N1C(=O)CSc1ncccn1	-3%	-1%	-2%	-3%	1%	4%
Cc1ccccc1Oc1ccc2c(c1)[C@@H]1C[C@H](N(C)C(=O)c3ccc(C#N)cc3)[C@H]([C@H](C)O)C(=O)N1CC2	·	-8%	·	·	3%	·
COc1ccc(NC(=O)CCN2C(=O)c3ccncc3C2=O)cc1OC	1%	-1%	0%	2%	-29%	9%
